# Compounds without any hit were thinned out: in the full panel of roughly 83,000, 20% have a hit.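 Growth was measured after 48 h exposure to one concentration of compound in 96-well plates. Values under 10 count as active.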 Activity calls are given as the source filed them.
# System: 786-0 renal
# Assay: NCI-60 one-dose screen, 48 h (100 = growth as untreated, 0 = no growth, -100 = all killed)
# Conditions: 10 µM unless noted
row,SMILES,growth
1,c1ccc2c(c1)oc1cc3sccc3nc12,96.1% (inactive)
2,CC1=C(C(=O)OCC2CCN(C(=O)OC(C)(C)C)CC2)[C@H](c2cccc(C#N)c2)C2=C(CC(C)(C)CC2=O)N1,62.8% (inactive)
3,O=C(c1nc2ccccc2[nH]1)C1C(c2ccc([N+](=O)[O-])cc2)C2CC3CCCCC3N2[C@@]12C(=O)Nc1cc(Cl)ccc12 (stereo partly drawn),38.5% (inactive)
4,Nc1ccn(C2O[C@H](CO)[C@@H](O)[C@H]2O)c(=O)n1 (stereo partly drawn),95.2% (inactive)
5,Nc1ccc(-n2c(=O)oc3ccc(Cl)cc3c2=O)c(Cl)c1,-33.5% (active)
6,CC1=C(C(=O)OCC2CCN(C(=O)OC(C)(C)C)CC2)[C@@H](c2cccc(C#N)c2)C2=C(CC(C)(C)CC2=O)N1,41.5% (inactive)
7,N#Cc1c(N)nc2c(c1N)C(c1ccc(F)cc1)c1ccc(N)cc1O2 (stereo not drawn),92.3% (inactive)
8,COc1ccc(Cn2c(Br)c3c(c2-c2cc(OC)c(OC)c(OC)c2)CCc2sc(NC(=O)c4ccc(OC)cc4)nc2-3)cc1,89.8% (inactive)
9,O=c1cc(NC2CCN(CCCc3ccccc3)CC2)c2cc(Cl)ccc2o1,18.1% (inactive)
10,Brc1ccc(Oc2ccc(Nc3ncnc4onc(-c5ccccc5)c34)cc2)cc1,98.5% (inactive)
11,NNC(=O)CNC(=O)Nc1n[nH]c(=S)s1,103% (inactive)
12,COc1ccc(Cn2c(Br)c3c(c2-c2cc(OC)c(OC)c(OC)c2)CCc2sc(NC(C)=O)nc2-3)cc1,54.1% (inactive)
13,COc1ccc(/C=C2\NC(=O)NC2=O)cc1O,97.8% (inactive)
14,Cc1cc2c(c(C)c1Cl)C(=O)/C(=C/c1ccco1)O2,105% (inactive)
15,O=C(Nc1ccc(N2CCNCC2)cc1)c1[nH]ncc1Nc1cc(Oc2ccccc2)ncn1,2.25% (active)
16,CS(=O)(=O)Nc1ccc(C(=O)NC(C(=O)NO)c2ccc(-c3cccc(F)c3)cc2)cc1 (stereo not drawn),72.8% (inactive)
17,CC[C@]1(O)C[C@@H]2CN(CCc3c([nH]c4ccccc34)[C@@](C(=O)OC)(c3cc4c(cc3OC)N(C)[C@H]3[C@@](O)(C(=O)OC)[C@H](OC(C)=O)[C@]5(CC)C=CCN6CC[C@]43[C@@H]65)C2)C1,9.87% (active)
18,O=C(CN1C(=O)/C(=C\c2ccc(Cl)cc2)SC1=S)Nc1ncc(Cc2ccc(Cl)cc2)s1,106% (inactive)
19,CCCCC(O)(c1ccc(Cl)cc1)C(CN1CCOCC1)c1ccc(Cl)cc1 (stereo not drawn),53.8% (inactive)

row,SMILES,growth
1,O=C(Nc1ccc(C23CC4CC(CC(c5ccccc5)(C4)C2)C3)cc1)c1cccs1,78.7% (inactive)
2,O=C(COc1cc(O)c2c(=O)cc(-c3ccccc3)oc2c1)Nc1ccccc1,81.9% (inactive)
3,COc1cc(C(=O)Nc2ccc(-c3nc4ccccc4[nH]3)cc2)cc(OC)c1OC,73.4% (inactive)
4,COC(=O)[C@@H]1CCCN1C(=O)[C@H]1CCCN1C(=O)[C@@H](Cc1c[nH]c2ccccc12)NC(=S)Nc1cc(C(F)(F)F)cc(C(F)(F)F)c1,52.5% (inactive)
5,O=C(CCc1nnc2sc(-c3ccc(Cl)cc3Cl)nn12)c1nc2ncccc2[nH]1,-31.5% (active)
6,O=Cc1cc2ccccc2nc1Nc1nccs1,69% (inactive)
7,O=C(CCc1nnc2sc(Cc3ccccc3Cl)nn12)c1nc2ncccc2[nH]1,105% (inactive)
8,NS(=O)(=O)c1ccc(CCN=C=S)cc1,20.8% (inactive)
9,CCOc1cc(Cl)c(C(C)NC(=O)c2cccc(OC)c2)cc1OCC (stereo not drawn),-74.9% (active)
10,CN1CCN(Cc2ccc(C(=O)Nc3cncc(C#Cc4cnc5cccnn45)c3)cc2C(F)(F)F)CC1,57.2% (inactive)
11,COc1ccc2c(c1)C=C1CSCC3=Cc4cc(OC)ccc4OC13O2,38.6% (inactive)
12,CN1CCN(Cc2ccc(NC(=O)c3cncc(C#Cc4nc(N)nc5[nH]ncc45)c3)cc2C(F)(F)F)CC1,111% (inactive)
13,COc1cc(C(=O)O/N=C(\N)Cc2cccc3ccccc23)cc(OC)c1OC,45.9% (inactive)
14,Nc1nc(-c2cnccn2)nn1-c1nc2ccccc2s1,102% (inactive)
15,COC(=O)C1=C(C)NC(C)=C(C(=O)OC)C(N2C(=O)CCC2=O)C1 (stereo not drawn),99.2% (inactive)
16,COc1ccc(Br)c(/C=C2\SC(=Nc3ccc(O)cc3)NC2=O)c1,82.8% (inactive)
17,COc1ccc(Cn2c(Br)c3c(c2Br)-c2nc(NC(=O)c4ccc(OC)cc4)sc2CC3)cc1,61.8% (inactive)
18,Nc1ncnc(N)c1NC(=O)c1ccc(OCc2ccccc2)cc1,104% (inactive)
19,CCOc1ccc(-c2nonc2NC(=O)c2cccc(C)c2)cc1OCC,73.9% (inactive)

# Reference: PubChem BioAssay (NCI)
